Structures are written as SMILES. Records with an inconclusive call do not appear. The source made the active and inactive calls. The calls were made as follows, unless noted: active = hit-call score of the fitted dose curve at least 0.9, where 1 is the maximum; inactive = score below 0.9.

Test [1] in a line: CCTE_Shafer_MEA_dev_firing_rate_mean: CCTE's Neural Network Formation Assay for Mean Firing Rate, Shafer Lab (AID 2284031). A digest of the protocol: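 Spike frequency (spikes/recording length, averaged over active electrodes) was recorded on days 5, 7, 9 and 12 and collapsed to AUC; rat cortical cultures received compound continuously over 12 days of network development.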
Test [2] can be described thus: CCTE_Shafer_MEA_dev_per_burst_spike_percent: CCTE's Neural Network Formation Assay for Percent of Spikes in a Burst, Shafer Lab (AID 2284032).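 Also: fitted as a decrease in burst spike percentage below DMSO baseline.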 In a few lines:
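Value is trapezoidal AUC over recordings on days 5, 7, 9 and 12 of the well-mean fraction of spikes falling in single-electrode bursts; rat cortical cultures exposed continuously from plating, treatment renewed DIV 5 and 9, fitted downward against DMSO.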

A short description of test [3]: CCTE_Shafer_MEA_dev_active_electrodes_number: CCTE's Neural Network Formation Assay for Number of Active Electrodes, Shafer Lab (AID 2284040; active = hit-call score of the fitted dose curve at least 0.9, where 1 is the maximum;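 also: potency for loss of active electrodes versus DMSO so lower counts are hits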). In a few lines: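 Counts electrodes per well firing at least 5 spikes/min, recorded on days 5, 7, 9 and 12 in rat cortical cultures dosed continuously from plating (treatment refreshed DIV 5, 9). Value is the area under the curve over recordings, fitted downward relative to DMSO.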

The nature of test [4]: CCTE_Shafer_MEA_dev_burst_rate: CCTE's Neural Network Formation Assay for Burst Rate, Shafer Lab (AID 2284042). A digest of the protocol:
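Cells plated, treated day 0; recorded DIV 5, 7, 9, 12; fed and re-treated DIV 5, 9. Endpoint: bursts per recording time, active-electrode well mean, trapezoidal AUC, fitted in decreasing direction against DMSO baseline.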

Test [5] in a line: CCTE_Shafer_MEA_dev_bursting_electrodes_number: CCTE's Neural Network Formation Assay for Number of Bursting Electrodes, Shafer Lab (AID 2284043; active = hit-call score of the fitted dose curve at least 0.9, where 1 is the maximum;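 also: potency is for loss of bursting electrodes relative to DMSO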). A digest of the protocol:
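Number of electrodes reaching ≥1 burst every 2 min was recorded at DIV 5, 7, 9 and 12 and collapsed as trapezoidal area under the curve. Cultures were rat cortical neurons on MEA plates, dosed continuously from plating with medium and treatment refreshed on DIV 5 and 9.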

The nature of test [6]: CCTE_Shafer_MEA_dev_burst_duration_mean: CCTE's Neural Network Formation Assay for Mean Burst Duration, Shafer Lab (AID 2284045). A digest of the protocol:
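Mean single-electrode burst duration (first to last spike), averaged over bursting electrodes per well, then integrated as area-under-curve across recordings at days 5, 7, 9 and 12. Rat cortical cultures on MEAs, compound present from plating, refreshed at feeds.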

Test [7] is described as follows: CCTE_Shafer_MEA_dev_interburst_interval_mean: CCTE's Neural Network Formation Assay for Mean Interburst Interval, Shafer Lab (AID 2284046).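 Also: curve fitted for decrease in interburst interval relative to DMSO.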 A digest of the protocol: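 Developing rat cortical networks on 48-well MEAs receive compound from the day of plating. Burst intervals from each active electrode are averaged per well, and AUC over the recording days is fitted in the negative direction against DMSO.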

Test [8] can be described thus: CCTE_Shafer_MEA_dev_inter_network_spike_interval_mean: CCTE's Neural Network Formation Assay for Mean Inter-network Spike Interval, Shafer Lab (AID 2284047). In a few lines: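 Rat cortical cultures, 1.5 x 10^5 cells/well on 48-well MEA plates; continuous exposure days 0–12, medium and compound refreshed DIV 5, 9. Mean time between consecutive network-spike peaks; AUC across DIV 5/7/9/12; DMSO baseline, negative fitting direction.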

A short description of test [9]: CCTE_Shafer_MEA_dev_network_spike_number: CCTE's Neural Network Formation Assay for Number of Network Spikes, Shafer Lab (AID 2284048).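 Also: synchronized bursts across electrodes counted on days 5 7 9 12 and integrated as AUC.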 In a few lines: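 Number of network spikes (coordinated firing across electrodes) recorded on days 5, 7, 9 and 12 and summarised as area under the curve. Rat cortical cultures on MEA, continuous compound exposure with full medium/treatment exchange at DIV 5 and 9.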

The nature of test [10]: CCTE_Shafer_MEA_dev_network_spike_peak: CCTE's Neural Network Formation Assay for Mean Number of Electrodes in Network Spike, Shafer Lab (AID 2284049).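 Also: fitted for loss of signal meaning fewer electrodes in network spikes than DMSO.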 A digest of the protocol: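 Rat cortical primary culture, 1.5 x 10^5 cells/well, 48-well MEA (16 electrodes/well). Dosing day 0 through DIV 12, full media/compound exchange DIV 5, 9. AxIS adaptive spike detection; AUC over days 5/7/9/12; loss-of-signal vs DMSO.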

Test [11] in a line: CCTE_Shafer_MEA_dev_spike_duration_mean: CCTE's Neural Network Formation Assay for Mean Spike Duration, Shafer Lab (AID 2284051).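 Also: mean network spike duration pooled as area under curve over DIV 5 to 12 recordings; potency for a decrease in mean network spike duration versus DMSO.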 A digest of the protocol:
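Readout is the average length of network spikes, clustered firing across electrodes, summed over DIV 5, 7, 9 and 12 as area under the curve. Neurons from rat cortex developed networks on MEA plates under continuous 12-day exposure.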

The nature of test [12]: CCTE_Shafer_MEA_dev_network_spike_duration_std: CCTE's Neural Network Formation Assay for Standard Deviation of Network Spike Duration, Shafer Lab (AID 2284052).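 Also: hits are decreases in network spike duration SD versus DMSO vehicle.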 In a few lines:
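Read-out is the trapezoidal area-under-the-curve across recordings made on days 5, 7, 9 and 12, fitted in the negative direction against DMSO baseline. Neurons were primary rat cortical cells treated from day 0, with treatment renewed at each feed.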

Test [13] is described as follows: CCTE_Shafer_MEA_dev_per_network_spike_spike_number_mean: CCTE's Neural Network Formation Assay for Mean Number of Spikes in a Network Spike, Shafer Lab (AID 2284053). In a few lines: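 Continuous twelve-day exposure of developing rat cortical networks grown over 16 microelectrodes per well; spontaneous firing is captured at four time points, and the per-network-spike spike number is integrated over development by trapezoidal AUC.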

Test [14] is described as follows: CCTE_Shafer_MEA_dev_per_network_spike_spike_percent: CCTE's Neural Network Formation Assay for Percent of Spikes in a Network Spike, Shafer Lab (AID 2284054). In a few lines:
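Metric: fraction of spikes falling in a 0.05 s window at network-spike peaks. Recordings were made on days 5, 7, 9 and 12 and collapsed by trapezoidal AUC. Cultures were rat cortical neurons on MEA plates, dosed continuously from plating, re-dosed at media changes.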

The nature of test [15]: CCTE_Shafer_MEA_dev_LDH: CCTE's Lactate Dehydrogenase Assay for Cytotoxicity in the Neural Network Formation Assay, Shafer Lab (AID 2284068; active = hit-call score of the fitted dose curve at least 0.9, where 1 is the maximum;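 also: exposure for twelve days from plating with re-dosing on DIV 5 and 9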). A digest of the protocol:
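Cytotoxicity companion to network-formation recordings: rat cortical neurons received compound over 12 days of development, re-dosed at DIV 5 and 9 feeds. Viability was inferred from LDH enzyme activity relative to DMSO.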

Test [16] in a line: CCTE_Shafer_MEA_dev_AB: CCTE's Alamar Blue Assay for Cytotoxicity in the Neural Network Formation Assay, Shafer Lab (AID 2284083; active = hit-call score of the fitted dose curve at least 0.9, where 1 is the maximum;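 also: resazurin reduction fluorescence as viability of cultured neurons; twelve days of exposure from plating with re-dosing on DIV 5 and 9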). A digest of the protocol:
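Fluorescent resazurin reduction serves as the viability read-out, with DMSO as negative control and baseline. Cells were primary rat cortical neurons grown on MEA plates and dosed from day 0 to day 12, treatment renewed on DIV 5 and 9.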
Background: The colour change of resazurin is a common sign of viable cells or microbes.

Test [17] is described as follows: CCTE_Shafer_MEA_dev_mutual_information_norm: CCTE's Neural Network Formation Assay for Mutual Information Normalization, Shafer Lab (AID 2284091).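 Also: mutual information between electrodes summarised as area under curve across four recording days; potency is for a decrease in mutual information relative to DMSO.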 A digest of the protocol:
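Shared information across electrodes, tracked on days 5, 7, 9 and 12 of network development and collapsed as trapezoidal area under the curve. Rat cortical cultures were treated continuously from plating, with treatment renewed at feeds on DIV 5 and 9; DMSO baseline, negative-direction fit.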

For the molecule `NCCc1cc(O)c(O)cc1O`, the outcome in [1], in [4], in test [6], in test [7], in test [8] and in test [9] was inactive. Further, in test [12], the result was inactive. In addition, the AC50 was 6.25 µM (active) in test [2]; 4.79 µM (active) in test [3]; 4.29 µM (active) in [5]; 6.57 µM (active) in test [10]; 5.15 µM (active) in test [11]; 4.47 µM (active) in test [13]. The AC50 is 10.1 µM (active) in [14], 6.82 µM (active) in test [15], 9.87 µM (active) in test [16] and 3.2 µM (active) in test [17].

One may read the AC50 as the midpoint of the concentration-response curve, whichever way the signal moves.

(Values after PubChem BioAssay (EPA / NIEHS).)
